This passage reports outcome results from PubChem BioAssay AID720523 (National Center for Advancing Translational Sciences (NCATS), 2013).

Among all 1,400 compounds or so, about 25 (2%) were called active. Another 19% or so got no clear call; they are omitted. Calls come from the whole dose curve; as a rule, active = well fitted inhibition curve with a large enough effect; inconclusive = small, poorly fitted or top-dose-only effect; inactive = flat fitted curve, though single readings scatter. These entries were drawn from the full list.

The assay in a line: Nrf2 qHTS screen for inhibitors: A549 ARE-Fluc Cytotoxicity Counterscreen for Hit Validation. Particulars: A549 ARE-Fluc cells; series mostly up to 46.1 µM. The source says:
Nrf2 is a transcription factor that maintains cellular redox homoestasis and protects cells from xenobiotics. Nrf2 binds to the antioxidant response element (ARE) to induce gene expression of a broad spectrum of genes that encode for antioxidants. […] Finding a small molecule that act as an inhibitor of Nrf2 function would represent a novel therapeutic target that could lead to improvement in survival of patients undergoing chemo- and/or radio- therapy.
In collaboration with the Biswal laboratory, a cell based, luminescence assay (BugLite) was developed to detect the Nrf2 activity using the A549 ARE_Fluc cells (AID 504648). This assay was coupled with a fluorescence based (CellTiter Fluor) cytotoxicity assay to identify and exclude toxic compounds. This coupled assay was used to evaluate selected compounds for hit validation. The data herein is the result of the CellTiter Fluor assay where decrease in fluorescence signal = cytotoxicity. Inactivity is the desired outcome for this assay.
NIH Chemical Genomics Center [NCGC]
NIH Molecular Libraries Probe Centers Network [MLPCN]
Assay Submitter (PI): Shyam Biswal, Johns Hopkins University
[1] Shibata T., et al., Genetic alteration of Keap1 confers constitutive Nrf2 activation and resistance to chemotherapy in gallbladder cancer. Gastroenterology, 2008.
[2] Sjoblom T., et al., The consensus coding sequences of human breast and colorectal cancers. Science, 2006.
Five uL of cell suspension was dispensed into 1536-well white TC-treated plate using the Kalypsys dispenser to achieve a density of 5000 cells/well in all columns except column 1. The plates were incubated at 37deg C at 5% CO2 for 2 hours before 23 nL of compounds were added with the Kalypsys pin tool equipped with a 1,536-pin array. The control compounds Budesonide and Staurosporine were added at a concentration of 2mM. Budesonide was also added as a 1:10 titration, starting at 200uM, to achieve the dose-response control signal. The plates were incubated for 18-24 hour at 37deg C, 5% CO2 followed by a 5ul addition of 5% FBS OPTI-MEM growing media in column 1 as negative control. One microliter of 5x CellTiter Fluor (Promega) was added to each well and the assay plates were incubated at 37deg C, 5% CO2 for 30 minutes. The fluorescence signal was read using the PerkinElmer ViewLux plate reader (Ex = 405 nm /Em = 525 nm) for a 3 second exposure. After the signal was taken, 3 uL of 3x BugLite was dispensed into all wells. The plates were then incubated at room temperature for 15 minutes. A second ViewLux read (40 sec exposure) was performed to detect the luminescence signal. Cytotoxicity was assessed through the first fluorescent read while biochemical activity against Nrf2 was measured in the luminescent read. The data was normalized to the positive and negative controls.
(In general: In qHTS, concentration-response curves come from the screen itself.)
On to `CCC(C)N1C(=O)S/C(=C/c2ccc(Sc3nc4ccccc4[nH]3)o2)C1=O` (stereo unspecified), for which the call was inactive. As for `CC(C)(C)c1ccc(Oc2ccc(N)cc2)cc1`, the compound was classed as inactive.

As to `CCOc1ccc(S(=O)(=O)N2CCCCC2)cc1NC(=O)CN1CCCC1c1cccs1` (stereo unspecified), the compound was classed as inactive. For `O/N=C(\C[n+]1ccccc1)c1ccc(Br)cc1`, the outcome was inactive. Next, `COc1ccc(C(=O)C[n+]2ccc(N)c(C)c2C)cc1`: “inactive”; `Cc1csc[n+]1CCC1CCCCC1`: “inactive”. The value for `CCCCNc1nc2c(c(=O)n(C)c(=O)n2C)n1Cc1cccc(OC)c1` was “inactive”; that for `COc1cccc(-c2nc(CS(=O)(=O)CC(=O)N3CCN(c4cc(C)ccc4C)CC3)c(C)o2)c1` was “inactive”; that for `CC(C)Cn1c(N)c(C(=O)COC(=O)CN2C(=O)C3CC=CCC3C2=O)c(=O)n(C)c1=O` (stereo unspecified) was “inactive”. The value for `O=C1C=C(c2ccnc3cc(Cl)ccc23)C[C@@H](c2ccc3c(c2)OCO3)C1` was “inactive”; that for `CN(Cc1cccnc1)C(=O)c1cc(COc2ccc3ncccc3c2)on1` was “inactive”; that for `Cc1ccc(NS(=O)(=O)c2cccs2)cc1S(=O)(=O)N1CCCCCC1` was “inactive”. On to `CC(=O)OC(C)C[N+](C)(C)C` (stereo unspecified), for which the compound was called inactive. As for `Cn1nccc1C(=O)NC1CCCc2c1cnn2-c1ccc(F)cc1F` (stereo unspecified), the compound was called inactive. As for `COCCn1c(SCC(=O)Nc2ccccc2F)nc2c(c1=O)SCC2`, the result was inactive. Next, `CC(=O)N1c2ccc(S(=O)(=O)N3CCCC(C(=O)Nc4cccc(Cl)c4)C3)cc2CC1C` (stereo unspecified): “inactive”. The value for `CC1CCCN(S(=O)(=O)c2ccc(C(=O)Nc3nnc(-c4ccncc4)o3)cc2)C1` (stereo unspecified) was “inactive”; that for `CC(=O)N1CCCc2cc(S(=O)(=O)N3CCCC(C(=O)N4CCN(c5cccc(Cl)c5)CC4)C3)ccc21` (stereo unspecified) was “inactive”. The value for `O=C(CN1C(=O)c2ccccc2S1(=O)=O)N1CCc2ccccc21` was “inactive”; that for `CC1(C)O[C@@H]2CC3C4C[C@H](F)C5=CC(=O)C=CC5(C)C4C(O)CC3(C)[C@]2(C(=O)CO)O1` (stereo partly specified) was “inactive”. In the case of `Cc1ccc(NC(=O)C2CC(=O)N(c3ccc4c(c3)OCCO4)C2)cc1S(=O)(=O)N1CCCCCC1` (stereo unspecified), the outcome was inactive. On to `C=CCC1(CC=C)CCCN1C(=O)c1cc(COc2ccc(-n3cncn3)cc2)on1`, for which the compound was classed as inactive. The value for `COc1ccc(CC(=O)Nc2nc(-c3ccc(F)c(F)c3)cs2)cc1OC` was “inactive”; that for `CC(C)(C)n1ncc2c(=O)n(Cc3ccc(C(=O)c4ccccc4)cc3)cnc21` was “inactive”. Next, `Brc1c(CSc2nncc3ccccc23)nc2ccccn12`: “inactive”; `CCC(C)(C)c1ccc(Oc2ccc(NC(=O)COC(=O)C3=COCCO3)cc2)cc1`: “inactive”. Consider `OCCCNc1nccc(-c2cc(Nc3cccc(Cl)c3)ncn2)n1`, for which the compound was classed as inactive. The value for `CC(=O)N1c2ccc(S(=O)(=O)N3CCCC(C(=O)NCc4ccc(Cl)cc4)C3)cc2CC1C` (stereo unspecified) was “inactive”. As to `Cc1cc(C)c(-c2csc(NC(=O)CCCc3nc4ccccc4c(=O)[nH]3)n2)c(C)c1`, the outcome was inactive.

Consider `COc1ccc(CCNC(=O)c2ccc(CS(=O)(=O)c3ccc(Br)cc3)o2)cc1OC`, for which the result was inactive.

`Cc1cccc(N2CCN(C(=O)CCS(=O)(=O)c3ccc4c(c3)NC(=O)C(C)S4)CC2)c1C` (stereo unspecified): the outcome was inactive.

With `O=C(OCCOc1ccccc1Cl)c1cc(S(=O)(=O)N2CCCCC2)ccc1N1CCOCC1`, the compound was classed as inactive. The value for `Cc1nc(N2CCOCC2)c2c(C)c(C(=O)Nc3ccc(C(F)(F)F)cc3)sc2n1` was “inactive”; that for `Cc1ccc(S(=O)(=O)N2C[C@@H]3CCCC[C@@H]3[C@@H](C)[C@H]2c2cn(Cc3ccccc3)c3ccc(F)cc23)cc1` was “inactive”. Regarding `Cc1ccc(S(=O)(=O)N2CCN(c3ncnc4ccccc34)CC2)cc1`, the compound was classed as inactive. Next, `COc1ccc(OC)c(Cc2cnc3nc(N)nc(N)c3c2C)c1`: “inactive”; `O=C(Nc1ccncc1)c1c(F)cccc1F`: “inactive”; `O=C(Nc1ccc(Br)cn1)C1CCN(S(=O)(=O)c2cccs2)CC1`: “inactive”. The value for `O=C(CCC(=O)N1CCN(S(=O)(=O)c2ccc(Cl)cc2)CC1)NCc1cccc(C(F)(F)F)c1` was “inactive”; that for `Cc1cc(C(=O)NC2CCCc3c2cnn3-c2cccc(C)c2C)c(C)o1` (stereo unspecified) was “inactive”. Turning to `CCOC(=O)c1cnc(-n2nc(C)cc2C)nc1NNc1cc(C)nc(-c2ccccc2)n1`, the compound was classed as inactive. For the compound `COc1ccc(N2CCN(C(=O)CSCc3nc(-c4ccccc4Cl)oc3C)CC2)cc1`, the compound was called inactive. Next, `CCCOc1ccc(Cc2c(Cl)nc(SC)nc2NC)cc1`: “inactive”; `O=c1[nH]c(SCc2cccc(F)c2)nc2ccccc12`: “inactive”. As to `O=C(CSc1nnc2c(n1)[nH]c1ccccc12)NC1CCCCC1`, the result was inactive. `CCCN(c1ccc(C(C)C)cc1)S(=O)(=O)c1c(C)[nH]c(=O)[nH]c1=O`: the call was inactive.

For `CC1CCN(S(=O)(=O)c2ccc(NC(=O)C3CC(=O)N(c4ccccc4)C3)cc2)CC1` (stereo unspecified), the call was inactive. As for `CCCOc1ccc(C(=O)Nc2ccc3oc(-c4cccc(Cl)c4Cl)nc3c2)cc1`, the result was inactive.

For the compound `c1ccc(C(=NNc2nc3ccccc3s2)c2ccccn2)cc1`, the result was inactive. For the compound `CCNS(=O)(=O)c1ccc(CCC(=O)N2CCN(c3cc(Cl)ccc3C)CC2)cc1`, the outcome was inactive. As to `Cc1c(Cl)cccc1NC(=O)Cn1cc(C(=O)c2cccs2)c2ccccc21`, the result was inactive.
